Among the data in PubChem BioAssay (NCI) are growth values, retold here.

The panel holds about 83,000 compounds, 20% with a hit somewhere; the sample as a whole holds those more often.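 A percent growth of 40 corresponds to 60% growth inhibition; 0 means no net growth; -100 means all cells died. Active threshold: below 10.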 Unmarked numbers belong to inactive results. The source made the active and inactive calls.

Holding throughout (assay): NCI-60 one-dose screen, 48 h (100 = growth as untreated, 0 = no growth, -100 = all killed)
Details in all cases: 10 µM unless noted

For assay [1], the system named is DU-145 prostate.
Assay [2] concerns K-562 leukemia.
For assay [3], the system named is MALME-3M melanoma.
The test system of assay [4] is MDA-MB-231 breast.
In assay [5] the test system is RXF 393 renal.
In assay [6] the test system is SF-268 CNS.
In assay [7] the test system is SF-295 CNS.
The subject of assay [8] is SF-539 CNS.
The test system of assay [9] is M14 melanoma.

Consider `COc1ccc2c(c1)NC(=O)CN2c1nc(NC2CC2)nc2ccccc12`, for which the growth is 0.326% (active) in assay [1]; 8.2% (active) in assay [2]; 70.3% in assay [3]; 14.9% in assay [4]; 39.2% in assay [5]; 21.9% in assay [6]. For the same compound, the growth in assay [7] was 0.0109% (active); in assay [8], -15% (active); in assay [9] it was 6.86% (active).

As to `CCC(c1cccc(Br)c1)C(C(=O)O)c1ccc(OC)cc1` (stereo not given), the growth was 116% in [1]; 77.6% in assay [2]; 101% in [3]; 111% in assay [4]; 118% in assay [5]; 105% in [6]. Besides, the growth was 108% in assay [7], 104% in assay [8] and 86.5% in [9].

For `CN(C)C/C=C/C(=O)Nc1cc2c(Nc3ccc(F)c(Cl)c3F)ncnc2cc1OCCOC(F)F`, the growth was 10.4% in [1]; 5.47% (active) in assay [2]; 35.3% in [3]; -1.17% (active) in [4]; -29.4% (active) in assay [5]; 14.4% in assay [6]. The growth was 33.7% in assay [7], 9.19% (active) in assay [8] and 41.5% in [9].

For `CN(C)C/C=C/C(=O)Nc1cc2c(Nc3cccc(Cl)c3F)ncnc2cc1OCCOC(F)F`, the growth was 31.3% in assay [1]; 18.1% in assay [2]; 38.5% in assay [3]; 17.6% in [4]; 6.09% (active) in [5]; 41.9% in [6]. Moreover, the growth was 55.2% in assay [7], 36.7% in assay [8] and 67.5% in assay [9].

With `C#CCC1(c2ccc(F)c(F)c2)NS(=O)(=O)c2ccccc21` (stereo not given), the growth in assay [1] is 107%; in assay [2] it was 89.4%; in [3], 93.7%; in assay [4], 109%; in [5], 114%; in assay [6] it was 102%. Besides, the growth in assay [7] was 105%; in assay [8] it was 104%; in assay [9] it was 107%.

Take `O=C(C[N+](=O)[O-])c1ccc(Cl)cc1`: the growth was 111% in assay [1]; 103% in assay [2]; 114% in assay [3]; 110% in assay [4]; 115% in assay [5]; 108% in assay [6]. For the same compound, the growth in assay [7] is 111%; in [8], 104%; in assay [9], 101%.

On to `COC(=O)CC/C(C)=N\Nc1ccc([N+](=O)[O-])cc1`, for which the growth in assay [1] is 85.5%; in [2], 4.87% (active); in assay [3] it was 104%; in assay [4], 79.6%; in assay [5] it was 101%; in assay [6], 72.4%. Also, the growth in assay [7] was 72.4%; in [8], 65.8%; in assay [9], 20.4%.

For `C=C1C(=O)O[C@H]2[C@H]1CC/C(Cn1cc(-c3ccc(N)cc3)nn1)=C\CC[C@@]1(C)O[C@@H]21`, the growth in [1] is 4.28% (active); in [2], 6.36% (active); in assay [3], -23.1% (active); in assay [4] it was 4.85% (active); in assay [5] it was -67.1% (active); in assay [6], 16.6%. In addition, the figures for the growth in assay [7], in assay [8] and in assay [9] were 67.6%, -18.7% (active) and -18.2% (active), respectively.

Regarding `O=C(O)c1ccc(-n2cc(CNc3ccc(C(F)(F)F)cc3)c(-c3ccccc3)n2)cc1`, the growth in assay [1] was 95.9%; in assay [2], 80.6%; in assay [3] it was 91.3%; in assay [4], 102%; in assay [5], 99.4%; in assay [6], 91.4%. The growth in assay [7] is 75%; in [8] it was 99.9%; in [9], 89%.

For `CC/C=C\C[C@H](O)C/C=C1/C(=O)C(Cl)=C[C@@H]1C/C=C\CCCC(=O)OC`, the growth in [1] was -67.1% (active); in [2], 2.41% (active); in assay [3], -9.56% (active); in assay [4], -55.2% (active); in assay [5], -62.8% (active); in assay [6], -35% (active). In addition, the growth is -19.6% (active) in assay [7], -4.69% (active) in assay [8] and -32.4% (active) in [9].

Turning to `O=C1Nc2cc(Cl)ccc2/C1=C/c1ccc(N2CCOCC2)s1`, the growth in assay [1] was 110%; in [2], 98.5%; in [3], 96.5%; in assay [4], 99%; in assay [5], 93.9%; in assay [6] it was 114%. Also, the figures for the growth in [7], in [8] and in [9] were 86.8%, 92.3% and 111%, respectively.

For `CS(=O)(=O)N(c1cc(-c2ccc3ncnc(Nc4cccc(Cl)c4)c3c2)cnc1Cl)S(C)(=O)=O`, the growth is 21.6% in assay [1]; 26.5% in [2]; -24.7% (active) in [3]; 7.55% (active) in assay [4]; -20.1% (active) in assay [5]; 24% in [6]. Moreover, the growth in assay [7] is -4.24% (active); in assay [8], -8.58% (active); in [9], 21.8%.

As for `Cc1ccccc1C(=O)c1ccccc1C(=O)O`, the growth was 110% in assay [1]; 106% in assay [2]; 109% in assay [3]; 115% in [4]; 118% in [5]; 106% in [6]. Further, the growth in assay [7] was 109%; in assay [8], 105%; in [9] it was 96.3%.

For the compound `COc1ncc(-c2ccc3ncnc(Nc4cccc(Cl)c4)c3c2)cc1NS(=O)(=O)CCN1CCOCC1`, the growth in [1] is 18.6%; in assay [2], 45.8%; in assay [3], -19.8% (active); in assay [4], 16.4%; in assay [5] it was -30.7% (active); in [6] it was 23%. Further, the growth in assay [7] was -24.1% (active); in [8] it was -18.9% (active); in assay [9] it was 18.1%.

For the compound `C=CCOc1ccc(/C(O)=C2\C(=O)C(=O)N(c3nccs3)C2c2ccccc2F)cc1` (stereo not given), the growth was 114% in assay [1]; 109% in assay [2]; 92.1% in assay [3]; 112% in [4]; -20.5% (active) in assay [5]; 116% in assay [6]. In addition, the growth in assay [7] was 85.1%; in assay [8], 125%; in assay [9], 82.7%.
